Drawing on ChEMBL document CHEMBL3988442, “University of Dundee, Small-Polar-MMV Screening Library” (2021), this text covers Percent Effect for eleven molecules.

For some of these results: Potency and affinity values are given separately.

Holding throughout (parameters): scale not given: direction of the effect not stated beside the values
Assay [1] has as its target Protein translocase subunit SecA (Escherichia coli (strain K12)) (UniProt P10408). The assay is described as follows: Assay to Identify E. coli SecA ATPase Inhibitors. In kind it is functional. The following applies: 30 µM.
Assay [2] addresses T1, Ubiquitin-activating enzyme e1, putative (Leishmania donovani (strain BPK282A1)) (UniProt E9BSI1).
T1 sequence (whole entry): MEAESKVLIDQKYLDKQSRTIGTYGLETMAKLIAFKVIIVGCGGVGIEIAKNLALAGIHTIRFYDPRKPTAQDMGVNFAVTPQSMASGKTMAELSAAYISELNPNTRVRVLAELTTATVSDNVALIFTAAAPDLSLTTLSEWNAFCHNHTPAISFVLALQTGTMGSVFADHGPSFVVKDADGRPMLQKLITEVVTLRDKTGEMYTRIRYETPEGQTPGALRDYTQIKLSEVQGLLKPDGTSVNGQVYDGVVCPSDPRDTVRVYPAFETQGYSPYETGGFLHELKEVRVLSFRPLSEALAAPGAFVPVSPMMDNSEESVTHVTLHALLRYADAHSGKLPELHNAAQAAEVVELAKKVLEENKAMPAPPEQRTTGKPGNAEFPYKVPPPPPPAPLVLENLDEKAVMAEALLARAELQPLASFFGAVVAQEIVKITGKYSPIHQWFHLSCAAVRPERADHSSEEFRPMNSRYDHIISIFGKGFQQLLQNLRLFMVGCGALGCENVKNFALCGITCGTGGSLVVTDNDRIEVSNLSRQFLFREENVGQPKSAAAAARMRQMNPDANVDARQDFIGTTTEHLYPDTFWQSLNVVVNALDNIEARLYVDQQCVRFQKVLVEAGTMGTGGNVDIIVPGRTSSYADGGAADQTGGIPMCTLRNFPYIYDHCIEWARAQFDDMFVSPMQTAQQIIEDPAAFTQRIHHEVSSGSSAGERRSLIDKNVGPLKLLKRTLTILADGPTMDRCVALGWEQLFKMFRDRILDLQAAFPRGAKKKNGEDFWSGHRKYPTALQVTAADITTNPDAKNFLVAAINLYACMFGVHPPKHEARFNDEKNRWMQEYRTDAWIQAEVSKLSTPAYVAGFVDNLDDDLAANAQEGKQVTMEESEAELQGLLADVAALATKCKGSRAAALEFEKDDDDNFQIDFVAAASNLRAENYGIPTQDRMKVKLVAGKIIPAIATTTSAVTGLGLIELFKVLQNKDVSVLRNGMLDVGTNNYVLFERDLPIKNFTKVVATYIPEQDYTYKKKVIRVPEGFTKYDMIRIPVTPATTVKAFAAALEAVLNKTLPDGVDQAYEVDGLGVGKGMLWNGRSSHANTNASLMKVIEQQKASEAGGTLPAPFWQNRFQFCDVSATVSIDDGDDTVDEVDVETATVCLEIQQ
The experiment in a line: Leishmania donovani Ubiquitin Activating Enzyme (LdE1). In kind it is functional. The following applies: 30 µM.

Assay [3] concerns the target AMP-activated protein kinase, AMPK (Homo sapiens) (UniProt P54646+O43741+P54619+Q9UGJ0+Q9Y478+Q13131+Q9UGI9). The experiment in a line: AMP-dependent Kinase enzyme assay. An in vitro enzyme assay that detects ADP turnover that is directly proportional to AMPK activity. This uses naive AMPK that is activated during the assay with MK-8722. In kind it is functional. The conditions noted are these: 30 µM.

Assay [4] deals with Sialic acid-binding Ig-like lectin 9 (Homo sapiens) (UniProt Q9Y336). The experiment in a line: Hs-Siglec9 ALPHAscreen SOP 20170721. The conditions noted are these: 10 µM.
A further assay deals with Trypanosoma cruzi. The experiment in a line: Trypanosoma cruzi phosphomannomutase and mannose-1-phosphate guanylyltransferase assay. In kind it is functional. The conditions noted are these: 10 µM.
The target in assay [5] is T2, Arginase-2, mitochondrial (Homo sapiens) (UniProt P78540).
T2 sequence (whole entry): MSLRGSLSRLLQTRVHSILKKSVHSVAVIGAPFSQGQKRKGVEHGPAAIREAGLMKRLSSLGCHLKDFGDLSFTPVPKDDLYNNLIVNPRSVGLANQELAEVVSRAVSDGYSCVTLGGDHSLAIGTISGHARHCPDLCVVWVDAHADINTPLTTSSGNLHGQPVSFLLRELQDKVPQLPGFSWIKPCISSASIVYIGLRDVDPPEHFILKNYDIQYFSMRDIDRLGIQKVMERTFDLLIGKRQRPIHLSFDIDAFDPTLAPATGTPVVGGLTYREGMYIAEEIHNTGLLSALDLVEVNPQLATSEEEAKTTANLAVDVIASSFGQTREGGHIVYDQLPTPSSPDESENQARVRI
The assay is described as follows: in vitro enzyme assay to detect the production of urea directly proportional to the activity of Arginase II. Note: in the data most compounds retested in dose-response had high values. In kind it is functional. The conditions noted are these: 33.3 µM.

In assay [6] the target is T3, Proteasome subunit beta (Trypanosoma cruzi) (UniProt O96673).
T3 sequence (whole entry): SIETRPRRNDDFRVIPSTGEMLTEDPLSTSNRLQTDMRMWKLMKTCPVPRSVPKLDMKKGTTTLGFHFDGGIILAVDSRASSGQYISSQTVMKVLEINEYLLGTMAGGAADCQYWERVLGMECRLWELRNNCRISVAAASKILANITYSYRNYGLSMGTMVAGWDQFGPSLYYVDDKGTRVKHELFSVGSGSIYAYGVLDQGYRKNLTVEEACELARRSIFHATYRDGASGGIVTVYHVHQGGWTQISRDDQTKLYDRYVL
The assay is described as follows: Trypanosoma cruzi proteasome chymotrypsin-like activity (TcProtChymo) assay. Note: in the data most compounds retested in dose-response had high values. In kind it is functional. The conditions noted are these: 9.37 µM.

The species named for a further assay is Homo sapiens. The assay is described as follows: To identify inhibition of the IFN signalling (Jak-Stat) pathway via expression of an eGFP reporter gene under the control of an IFN-stimulated response element (ISRE) containing MxA promoter. In kind it is functional. The conditions noted are these: 30 µM.
The target of assay [7] is T4, Tyrosyl-tRNA synthetase, putative (Trypanosoma cruzi (strain CL Brener)) (UniProt Q4DSP6).
T4 sequence (whole entry): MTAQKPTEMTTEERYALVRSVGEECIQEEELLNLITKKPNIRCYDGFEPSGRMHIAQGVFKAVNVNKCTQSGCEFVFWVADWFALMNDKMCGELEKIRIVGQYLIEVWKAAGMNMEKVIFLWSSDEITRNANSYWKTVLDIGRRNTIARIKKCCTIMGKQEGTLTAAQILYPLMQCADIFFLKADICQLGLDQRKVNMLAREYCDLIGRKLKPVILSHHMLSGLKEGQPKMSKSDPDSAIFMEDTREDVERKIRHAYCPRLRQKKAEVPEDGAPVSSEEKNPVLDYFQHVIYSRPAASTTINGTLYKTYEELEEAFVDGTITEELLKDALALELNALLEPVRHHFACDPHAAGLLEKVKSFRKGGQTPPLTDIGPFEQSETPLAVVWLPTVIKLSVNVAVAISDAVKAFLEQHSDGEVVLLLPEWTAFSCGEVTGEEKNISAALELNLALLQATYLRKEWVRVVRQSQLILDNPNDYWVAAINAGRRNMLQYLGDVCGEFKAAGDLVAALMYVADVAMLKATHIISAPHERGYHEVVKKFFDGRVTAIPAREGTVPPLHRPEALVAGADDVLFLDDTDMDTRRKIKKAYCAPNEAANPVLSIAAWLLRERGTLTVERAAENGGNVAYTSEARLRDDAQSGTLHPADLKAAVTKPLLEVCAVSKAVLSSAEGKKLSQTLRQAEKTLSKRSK
The experiment in a line: Trypanosoma cruzi tyrosyl tRNA synthetase (TcYRS) _High Tyrosine SOP. Note: in the data most compounds retested in dose-response had high values. In kind it is functional. The following applies: 30 µM.

Assay [8] deals with T4, Tyrosyl-tRNA synthetase, putative (Trypanosoma cruzi (strain CL Brener)). The assay is described as follows: Trypanosoma cruzi tyrosyl tRNA synthetase (TcYRS) SOP. In kind it is functional. The following applies: 30 µM.
Assay [9] addresses Chromo domain-containing protein 1 (Saccharomyces cerevisiae (strain ATCC 204508 / S288c) (Baker's yeast)) (UniProt P32657). The assay is described as follows: ScCHD-1 Enzyme Inhibition Assay. Note: in the data most compounds retested in dose-response had high values. In kind it is functional. The following applies: 30 µM.

Sequence of Chromo domain-containing protein 1 (Saccharomyces cerevisiae (strain ATCC 204508 / S288c) (Baker's yeast)) (P32657 whole entry, the tested form may be a part): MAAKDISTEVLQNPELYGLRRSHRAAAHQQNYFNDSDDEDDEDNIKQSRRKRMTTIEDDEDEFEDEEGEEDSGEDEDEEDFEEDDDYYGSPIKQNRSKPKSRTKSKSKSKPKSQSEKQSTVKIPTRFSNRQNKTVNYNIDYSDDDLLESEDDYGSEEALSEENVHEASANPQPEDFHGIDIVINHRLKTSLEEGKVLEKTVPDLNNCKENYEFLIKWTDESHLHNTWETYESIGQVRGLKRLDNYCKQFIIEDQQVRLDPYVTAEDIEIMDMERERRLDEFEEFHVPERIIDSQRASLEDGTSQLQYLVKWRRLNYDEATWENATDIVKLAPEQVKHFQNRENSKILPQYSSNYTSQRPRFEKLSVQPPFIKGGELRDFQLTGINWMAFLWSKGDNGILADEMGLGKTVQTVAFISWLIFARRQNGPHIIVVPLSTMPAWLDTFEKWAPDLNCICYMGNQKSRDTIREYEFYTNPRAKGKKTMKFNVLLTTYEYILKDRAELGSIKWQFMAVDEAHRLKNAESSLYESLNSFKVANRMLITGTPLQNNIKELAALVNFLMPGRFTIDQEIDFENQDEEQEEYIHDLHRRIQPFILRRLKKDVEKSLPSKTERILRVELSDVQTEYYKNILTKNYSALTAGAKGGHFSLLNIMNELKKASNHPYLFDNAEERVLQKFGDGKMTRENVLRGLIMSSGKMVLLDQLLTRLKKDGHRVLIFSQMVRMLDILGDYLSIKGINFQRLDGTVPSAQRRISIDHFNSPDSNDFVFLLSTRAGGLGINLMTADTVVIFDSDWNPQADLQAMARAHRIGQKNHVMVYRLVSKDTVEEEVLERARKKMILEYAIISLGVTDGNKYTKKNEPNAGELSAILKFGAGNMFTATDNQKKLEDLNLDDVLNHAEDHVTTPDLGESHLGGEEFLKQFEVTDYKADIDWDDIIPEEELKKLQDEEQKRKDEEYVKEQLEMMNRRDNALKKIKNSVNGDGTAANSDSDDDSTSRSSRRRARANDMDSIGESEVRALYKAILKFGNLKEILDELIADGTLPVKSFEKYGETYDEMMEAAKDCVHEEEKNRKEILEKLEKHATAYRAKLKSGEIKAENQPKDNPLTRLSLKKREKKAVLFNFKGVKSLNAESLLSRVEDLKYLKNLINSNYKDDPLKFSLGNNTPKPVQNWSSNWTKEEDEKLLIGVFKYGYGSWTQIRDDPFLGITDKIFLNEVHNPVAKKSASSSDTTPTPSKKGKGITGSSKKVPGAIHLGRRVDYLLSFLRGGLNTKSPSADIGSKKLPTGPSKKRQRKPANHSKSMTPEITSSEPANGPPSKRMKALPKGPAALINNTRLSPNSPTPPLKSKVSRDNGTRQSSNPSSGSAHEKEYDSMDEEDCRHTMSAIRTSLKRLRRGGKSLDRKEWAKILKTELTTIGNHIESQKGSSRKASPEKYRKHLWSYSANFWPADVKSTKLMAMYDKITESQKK
Sequence of Protein translocase subunit SecA (Escherichia coli (strain K12)) (P10408 whole entry): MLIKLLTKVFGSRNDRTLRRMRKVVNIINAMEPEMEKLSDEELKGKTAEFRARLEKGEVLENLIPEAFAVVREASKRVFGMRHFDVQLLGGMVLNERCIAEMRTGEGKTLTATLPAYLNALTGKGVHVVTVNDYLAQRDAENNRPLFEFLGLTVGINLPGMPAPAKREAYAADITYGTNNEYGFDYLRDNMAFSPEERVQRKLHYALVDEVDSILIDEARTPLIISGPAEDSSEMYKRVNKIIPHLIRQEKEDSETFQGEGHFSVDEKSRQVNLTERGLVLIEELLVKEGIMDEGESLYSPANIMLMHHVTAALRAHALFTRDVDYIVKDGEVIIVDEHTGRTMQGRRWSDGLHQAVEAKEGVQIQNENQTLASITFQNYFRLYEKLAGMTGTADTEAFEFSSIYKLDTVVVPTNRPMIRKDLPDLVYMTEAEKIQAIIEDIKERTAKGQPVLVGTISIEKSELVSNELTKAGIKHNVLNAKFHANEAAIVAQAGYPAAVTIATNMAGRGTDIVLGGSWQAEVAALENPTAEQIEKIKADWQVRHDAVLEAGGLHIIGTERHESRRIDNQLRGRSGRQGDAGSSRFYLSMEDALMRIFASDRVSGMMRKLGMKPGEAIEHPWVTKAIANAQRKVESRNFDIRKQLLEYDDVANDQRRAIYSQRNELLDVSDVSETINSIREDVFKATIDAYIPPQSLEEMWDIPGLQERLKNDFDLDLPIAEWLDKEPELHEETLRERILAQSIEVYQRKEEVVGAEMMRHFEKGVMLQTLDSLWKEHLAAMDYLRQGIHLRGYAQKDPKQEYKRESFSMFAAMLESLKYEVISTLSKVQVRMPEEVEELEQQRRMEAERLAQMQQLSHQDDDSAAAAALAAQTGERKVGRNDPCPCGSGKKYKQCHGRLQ
Sequence of Sialic acid-binding Ig-like lectin 9 (Homo sapiens) (Q9Y336 whole entry): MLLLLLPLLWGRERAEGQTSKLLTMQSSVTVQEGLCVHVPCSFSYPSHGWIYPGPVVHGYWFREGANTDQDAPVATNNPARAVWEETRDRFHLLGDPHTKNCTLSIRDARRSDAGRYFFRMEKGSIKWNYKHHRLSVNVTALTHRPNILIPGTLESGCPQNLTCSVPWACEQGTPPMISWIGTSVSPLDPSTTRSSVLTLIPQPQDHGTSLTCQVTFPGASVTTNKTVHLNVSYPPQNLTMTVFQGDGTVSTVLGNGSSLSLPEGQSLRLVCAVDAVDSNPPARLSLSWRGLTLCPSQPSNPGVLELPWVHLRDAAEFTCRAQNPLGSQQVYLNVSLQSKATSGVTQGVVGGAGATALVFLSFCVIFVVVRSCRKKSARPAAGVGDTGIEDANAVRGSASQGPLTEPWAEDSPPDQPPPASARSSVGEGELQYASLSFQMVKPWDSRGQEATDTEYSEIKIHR

As for `Cc1ccccc1C(=O)NCc1ccc(N2CCNC(=O)C2)cc1`, the Percent Effect in assay [1] is 1.43%; in assay [2], 5.41%; in [3], -9.32%; in assay [4] it was 6.76%; in the assay on Trypanosoma cruzi it was 1.16%; in [5] it was -14.8%. The Percent Effect was 14.3% in assay [6]; -13.4% in the assay filed under Homo sapiens; 15.3% in [7]; 17.1% in assay [8]; -3.63% in assay [9].

In the case of `CCOc1ccccc1Nc1nc2c(C)nn(C)c2c(=O)n1C`, the Percent Effect in [1] was -4.55%; in assay [2], 20.8%; in assay [3], 1.12%; in [4] it was 10.9%; in the assay with Trypanosoma cruzi it was 3.64%; in [5], 6.9%. For the same molecule, the Percent Effect was 10.7% in assay [6]; -5.39% in the assay listed under Homo sapiens; 8.6% in assay [7]; 18.5% in assay [8]; -6.44% in assay [9].

`Cc1ccc(C(=O)NCC2(O)CCOCC2)cc1Br`: the Percent Effect in [1] is -4.53%; in [2], 5.41%; in assay [3], 0.131%; in [4], 12.8%; in the assay on Trypanosoma cruzi it was -0.772%; in assay [5] it was -2.38%. For the same molecule, the Percent Effect in assay [6] is 7.07%; in the assay listed under Homo sapiens, 19%; in [7], 4.76%; in assay [8] it was 7.32%; in assay [9], -2.67%.

For the molecule `CC(NC(=O)NCCCO)c1ccc2c(c1)OCCO2` (stereo unspecified), the Percent Effect in assay [1] was -1.5%; in assay [2], 16.2%; in assay [3], 0.694%; in [4] it was -1.77%; with Trypanosoma cruzi it was 1.76%; in assay [5], 3.51%. Further, the Percent Effect in assay [6] is 14.2%; in the assay listed under Homo sapiens it was 2.1%; in [7], 4.95%; in assay [8], 28.1%; in assay [9] it was -6.78%.

On to `O=C(NC1CC1)N1CCc2ncnc(-c3ccncc3)c2CC1`, for which the Percent Effect in [1] was 5.45%; in [2], 10.7%; in assay [3], 17.6%; in assay [4], 1.38%; with Trypanosoma cruzi, -6.37%; in assay [5] it was -55.4%. For the same molecule, the Percent Effect was 12% in assay [6]; 4.1% in the assay listed under Homo sapiens; 2.08% in assay [7]; 25% in assay [8]; -4.64% in assay [9].

With `CC1c2ncc(Cn3cncn3)n2CCN1C1CCOCC1` (stereo unspecified), the Percent Effect in assay [1] was -4.22%; in assay [2], -2.67%; in assay [3] it was -5.46%; in assay [4], -3.4%; in the assay on Trypanosoma cruzi it was -4.83%; in [5], -54.3%. The Percent Effect in assay [6] was 9.91%; in the assay listed under Homo sapiens it was 2.92%; in [7], 2.08%; in assay [8] it was -12.5%; in assay [9], -5.31%.

As to `COCC(=O)N1CC[C@H]2C[C@H](C)O[C@@H]2C1`, the Percent Effect in [1] was -3.06%; in [2], 13.3%; in assay [3], 4.66%; in assay [4], -5.49%; with Trypanosoma cruzi it was 4.53%; in [5] it was -2.56%. The Percent Effect was 17.4% in [6]; -11.4% in the assay filed under Homo sapiens; 7.45% in assay [7]; 14.1% in assay [8]; -3.21% in [9].

Regarding `Cc1cccc(-c2ccc(C(=O)NCC(C)(C)C(N)=O)c(=O)[nH]2)c1`, the Percent Effect in assay [1] is -5.4%; in assay [2], 2.7%; in assay [3], -7.65%; in assay [4], 17.1%; in the assay with Trypanosoma cruzi, 2.92%; in assay [5], -2.81%. Also, the Percent Effect was 5.41% in [6]; 0.882% in the assay filed under Homo sapiens; -0.493% in [7]; 11.1% in assay [8]; -14.8% in assay [9].

As to `CC1CCCN(CCNC(=O)c2cncnc2C(C)C)C1` (stereo unspecified), the Percent Effect in assay [1] was -2.89%; in assay [2], 6.94%; in assay [3] it was -1.93%; in assay [4], -5.17%; in the assay on Trypanosoma cruzi, -4.96%; in assay [5] it was 0.442%. For the same molecule, the Percent Effect in [6] was 8.25%; in the assay filed under Homo sapiens, -15.9%; in assay [7], 4.21%; in assay [8], 12.8%; in assay [9], -3.15%.

Consider `Cc1ccc(-n2nnc(CC(=O)N3CCSCC3)c2C)cc1`, for which the Percent Effect in assay [1] was -3.7%; in [2], 20.8%; in assay [3], -1.3%; in assay [4], 11.8%; with Trypanosoma cruzi, 3.83%; in [5] it was -5.52%. Moreover, the Percent Effect in assay [6] was 11.2%; in the assay filed under Homo sapiens, -2.27%; in assay [7] it was 5.38%; in [8] it was 21%; in [9], -9.71%.

As to `Cc1oncc1C(=O)N1CCC2(CCN(Cc3ccccn3)C2=O)C1` (stereo unspecified), the Percent Effect in assay [1] is -5.3%; in [2], -2.74%; in [3] it was -0.544%; in assay [4] it was 4.81%; in the assay with Trypanosoma cruzi it was -2.78%; in [5] it was -3.19%. In addition, the Percent Effect is 8.82% in assay [6]; 15.6% in the assay listed under Homo sapiens; 2.08% in [7]; 1.24% in assay [8]; -0.071% in [9].
